The results in this text go back to the antibiotic and cytotoxicity screens of Wong et al. (2023).

SMILES strings stand for the structures. Screen size: about 39,000 compounds; about 1,500 (3.8%) were called active. The sample as a whole holds a higher share of actives than the screen did.

For this test, the system named is HSkMC (human skeletal muscle cells). Nature of the test: cytotoxicity call (relative viability < 0.9). Particulars: 10 µM.
`C[C@@H]1CN([C@H](C)CO)C(=O)c2cc(C3=CCCC3)cnc2O[C@@H]1CN(C)C(=O)c1ccc2c(c1)OCO2`: the cytotoxicity call is “inactive”.
On to `COCC(=O)Nc1ccc2c(c1)OC[C@H](C)N(Cc1cccc(F)c1)C[C@H](C)[C@@H](OC)CN(C)C2=O`, for which the cytotoxicity call is “inactive”.
Turning to `N[C@@H]1CONC1=O`, the cytotoxicity call was “inactive”.
As for `CCCCC(=O)c1ccc(O)cc1`, the entry is “inactive”; as for `COC(=O)c1c(CC[C@@H](CO)NC(=O)N[C@H](Cn2cc(Cc3ccccc3)nn2)C(C)C)oc(C(C)=O)c1C(=O)OC`, “inactive”; as for `c1cc(CCN2CCNCC2)ccn1`, “inactive”.
Take `COc1ccc(CN(C)C[C@H]2OCCCC[C@@H](C)Oc3ccc(NC(=O)Nc4cccc5ccccc45)cc3C(=O)N([C@H](C)CO)C[C@H]2C)cc1`: the cytotoxicity call is “inactive”.
As for `C[C@H](CO)N1C[C@H](C)[C@@H](CN(C)C(=O)Cc2ccncc2)Oc2ncc(C#CC3(O)CCCC3)cc2C1=O`, the entry is “inactive”; as for `Cc1noc(C)c1NC(=O)Nc1ccc2c(c1)CC(=O)N([C@H](C)CO)C[C@@H](C)[C@@H](CN(C)S(=O)(=O)c1cn(C)cn1)O2`, “inactive”; as for `C[C@@H]1CN([C@H](C)CO)C(=O)Cc2cc(NS(=O)(=O)c3ccc(F)cc3)ccc2O[C@H]1CN(C)Cc1ccc(Oc2ccccc2)cc1`, “active”.
`O=C(CCc1cn(CC(=O)N2CCC3(CC2)C(=O)NCN3c2ccccc2)nn1)NO`: the cytotoxicity call is “inactive”.
As for `Nc1ccccc1CO`, the entry is “inactive”; as for `C[C@@H]1CN([C@@H](C)CO)C(=O)c2cc(-c3cccc(C(=O)N(C)C)c3)cnc2O[C@@H]1CN(C)C(=O)Cc1ccccn1`, “inactive”; as for `CC(C)NC(=O)N(C)C[C@H]1Oc2ccc(NS(=O)(=O)c3ccc(F)cc3)cc2CC(=O)N([C@@H](C)CO)C[C@H]1C`, “inactive”.
With `C[C@H]1CCCCO[C@H](CN(C)C(=O)C2CCCCC2)[C@@H](C)CN([C@@H](C)CO)C(=O)c2cc(NC(=O)Nc3ccc(C(F)(F)F)cc3)ccc2O1`, the cytotoxicity call was “active”.
As for `C[C@@H]1CN([C@H](C)CO)C(=O)c2cc(NC(=O)Nc3ccc(C(F)(F)F)cc3)ccc2O[C@@H]1CN(C)Cc1ccc(Cl)c(Cl)c1`, the entry is “active”; as for `NCc1ccccc1-c1ccsc1`, “inactive”; as for `C[C@@H]1CCCCO[C@H](CN(C)Cc2ccc(Cl)c(Cl)c2)[C@@H](C)CN([C@H](C)CO)C(=O)c2cc(NC(=O)Nc3ccc(F)cc3)ccc2O1`, “inactive”.
For `O=S(=O)(N1CCOCC1)n1nnc2ccccc21`, the cytotoxicity call was “inactive”.
In the case of `Cc1ccc(S(=O)(=O)Nc2ccc3c(c2)C(=O)N([C@@H](C)CO)C[C@@H](C)[C@@H](CN(C)C(=O)c2ccccc2)OCCCC[C@H](C)O3)cc1`, the cytotoxicity call is “inactive”.
On to `Cc1ccc(F)c(S(=O)(=O)N2[C@@H]3CC[C@@H](C3)[C@H]2c2nc3cccc(OCc4ccc(F)cc4)c3[nH]2)c1`, for which the cytotoxicity call is “inactive”.
Take `Cn1nnc2c1CCN(C(=O)CS(C)(=O)=O)[C@@H]2COCC1CC1`: the cytotoxicity call was “inactive”.
For `CO[C@H]1CN(C)C(=O)c2cc(NC(=O)Nc3ccc(Cl)cc3)ccc2OC[C@@H](C)N(C(=O)Nc2c(C)noc2C)C[C@H]1C`, the cytotoxicity call was “inactive”.
For the compound `C[C@@H]1CCCCO[C@@H](CN(C)S(=O)(=O)c2ccccc2)[C@H](C)CN([C@@H](C)CO)C(=O)c2cc(NC(=O)Nc3ccc(C(F)(F)F)cc3)ccc2O1`, the cytotoxicity call is “inactive”.
As for `Cc1c2oc3c(C)ccc(C(=O)N[C@@H]4C(=O)N[C@H](C(C)C)C(=O)N5CCC[C@H]5C(=O)N(C)CC(=O)N(C)[C@@H](C(C)C)C(=O)O[C@@H]4C)c3nc-2c(C(=O)N[C@@H]2C(=O)N[C@H](C(C)C)C(=O)N3CCC[C@H]3C(=O)N(C)CC(=O)N(C)[C@@H](C(C)C)C(=O)O[C@@H]2C)c(N)c1=O`, the entry is “active”; as for `C[C@@H]1CCCCO[C@@H](CN(C)Cc2ccc(C(=O)Nc3ccccc3N)cc2)[C@@H](C)CN([C@H](C)CO)C(=O)c2cc(NC(=O)Nc3ccc(C(F)(F)F)cc3)ccc2O1`, “active”; as for `CCc1cc(=O)oc2c(C)c(O[C@@H]3O[C@H](CO)[C@@H](O)[C@H](O)[C@H]3O)ccc12`, “active”.
For `Cc1ccc(S(=O)(=O)Nc2ccc3c(c2)C(=O)N([C@@H](C)CO)C[C@H](C)[C@@H](CN(C)Cc2ccc(Cl)c(Cl)c2)OCCCC[C@@H](C)O3)cc1`, the cytotoxicity call is “active”.
As to `COCc1cn(CC[C@@H]2CC[C@@H](NC(=O)CCN3CCCCC3)[C@@H](CO)O2)nn1`, the cytotoxicity call is “inactive”.
As for `CO[C@@H]1CN(C)C(=O)c2cc(NC(=O)CC(F)(F)F)ccc2OC[C@H](C)N(S(=O)(=O)c2cn(C)cn2)C[C@H]1C`, the entry is “inactive”; as for `COc1ccc(NC(=O)Nc2ccc3c(c2)C(=O)N([C@H](C)CO)C[C@H](C)[C@@H](CN(C)C(=O)Nc2c(C)noc2C)OCCCC[C@@H](C)O3)cc1`, “inactive”; as for `COc1ccc(cc1)CN1CC[C@]2(CC1)CN([C@@H](CO)c1[nH]c3cc(ccc3c12)OC)C(=O)Nc1ccc(cc1)F`, “inactive”.
For `C[C@@H]1CCCCO[C@H](CN(C)C(=O)CCC(F)(F)F)[C@@H](C)CN([C@H](C)CO)C(=O)c2cc(NC(=O)Cc3ccccc3)ccc2O1`, the cytotoxicity call is “inactive”.
As to `Cc1c(C(=O)Nc2ccc(Oc3ccnc4cc(OCC(C)(C)O)ccc34)c(F)c2)c(=O)n(-c2ccccc2)n1C`, the cytotoxicity call was “active”.
In the case of `OC[C@@H]1CC[C@@H]2O[C@H](CCc3ccc(C#Cc4ccccc4)cc3)[C@@H](n3cc(-c4ccccc4)nn3)C[C@@H]2O1`, the cytotoxicity call is “active”.
For `CCC(=O)Nc1ccc2c(c1)OC[C@@H](C)N(C(=O)CN1CCOCC1)C[C@H](C)[C@H](OC)CN(C)C2=O`, the cytotoxicity call was “inactive”.
Regarding `O=C1O[C@@H](c2ccccc2)[C@@H](c2ccccc2)N2[C@@H](c3ccc(O)cc3)[C@]3(C(=O)Nc4ccccc43)[C@@H](C(=O)N3CCCCCCC3)[C@H]12`, the cytotoxicity call is “inactive”.
Regarding `C[C@H](CO)N1C[C@H](C)[C@H](CN(C)C(=O)Nc2ccc(F)cc2)Oc2ccc(NC(=O)Cn3cnnn3)cc2C1=O`, the cytotoxicity call is “inactive”.
As to `COc1ccc2[nH]cc(CCNC(C)=O)c2c1`, the cytotoxicity call was “inactive”.
Take `CC1(C)OC2CC3C4CCC5=CC(=O)C=CC5(C)C4C(O)CC3(C)C2(C(=O)CO)O1` (configuration not stated): the cytotoxicity call was “inactive”.
As for `CCCN1C[C@H](C)[C@@H](O)[C@](C)(O)[C@@H](CC)OC(=O)[C@H](C)[C@@H](O[C@H]2C[C@@](C)(OC)[C@@H](O)[C@H](C)O2)[C@H](C)[C@@H](O[C@@H]2O[C@H](C)C[C@H](N(C)C)[C@H]2O)[C@](C)(O)C[C@H]1C`, the entry is “inactive”; as for `O=C(NCCN1CCCC1)[C@H]1[C@H](CO)[C@H]2Cn3c(cccc3=O)[C@H]2N1C(=O)c1ccccc1`, “inactive”; as for `CN1CCN(C(=O)C[C@H]2C=C[C@@H](NC(=O)Cc3ccccn3)[C@H](CO)O2)CC1`, “inactive”.
As for `CCCCCCCCCC(=O)N[C@@H](Cc1c[nH]c2ccccc12)C(=O)N[C@H](CC(N)=O)C(=O)N[C@@H](CC(=O)O)C(=O)N[C@@H]1C(=O)NCC(=O)N[C@@H](CCCN)C(=O)N[C@@H](CC(=O)O)C(=O)N[C@H](C)C(=O)N[C@@H](CC(=O)O)C(=O)NCC(=O)N[C@H](CO)C(=O)N[C@@H]([C@H](C)CC(=O)O)C(=O)N[C@@H](CC(=O)c2ccccc2N)C(=O)O[C@@H]1C`, the entry is “inactive”.
For the compound `C[C@H]1CN([C@@H](C)CO)C(=O)Cc2cc(NC(=O)Nc3ccccc3)ccc2O[C@H]1CN(C)Cc1ccc(Cl)c(Cl)c1`, the cytotoxicity call was “active”.
`C[C@@H]1CN([C@@H](C)CO)C(=O)c2cc(NC(=O)CCC(F)(F)F)ccc2O[C@@H](C)CCCCO[C@@H]1CN(C)C(=O)C1CCCCC1`: the cytotoxicity call is “inactive”.
Consider `O=C1N[C@@H](c2ccccc2)COCc2cn(nn2)CC[C@H](Cc2ccc(C(F)(F)F)cc2)C(=O)N[C@@H](c2ccccc2)COCc2cn(nn2)CC[C@@H]1Cc1ccc(C(F)(F)F)cc1`, for which the cytotoxicity call is “inactive”.
In the case of `COc1cc(-c2ccc(NN=C3C=Cc4c(S(=O)(=O)O)cc(S(=O)(=O)O)c(N)c4C3=O)c(OC)c2)ccc1NN=C1C=Cc2c(S(=O)(=O)O)cc(S(=O)(=O)O)c(N)c2C1=O`, the cytotoxicity call was “active”.
As for `C[C@H](CO)N1C[C@H](C)[C@@H](CN(C)Cc2ccc3c(c2)OCO3)OCCCC[C@H](C)Oc2ccc(NC(=O)Nc3cccc4ccccc34)cc2C1=O`, the cytotoxicity call was “active”.
For the compound `C[C@H]1CN([C@@H](C)CO)C(=O)Cc2cc(NC(=O)c3ccncc3)ccc2O[C@H]1CN(C)Cc1ccc(-c2ccccc2)cc1`, the cytotoxicity call is “inactive”.
For the compound `COc1ccc2c3c(n(c2c1)C)[C@H](CO)N(C[C@]13CCN(CC1)C(=O)CN1CCOCC1)C(=O)Nc1ccc(cc1)F`, the cytotoxicity call is “inactive”.
As for `C[C@H](CO)N1C[C@H](C)[C@H](CN(C)Cc2ccc(Cl)c(Cl)c2)Oc2ccc(NS(=O)(=O)c3ccc(Cl)cc3)cc2CC1=O`, the entry is “active”; as for `C[C@@H]1CCCCO[C@@H](CN(C)C(=O)Cc2ccccc2)[C@H](C)CN([C@@H](C)CO)C(=O)c2cc(NC(=O)CCC(F)(F)F)ccc2O1`, “inactive”; as for `Cc1ccc(S(=O)(=O)Nc2ccc3c(c2)C(=O)N([C@@H](C)CO)C[C@H](C)[C@@H](CN(C)S(=O)(=O)c2ccc(F)cc2)OCCCC[C@@H](C)O3)cc1`, “inactive”.
Consider `CCCC#Cc1cnc2c(c1)C(=O)N([C@H](C)CO)C[C@H](C)[C@@H](CN(C)C(=O)c1ccc3c(c1)OCO3)O2`, for which the cytotoxicity call is “inactive”.
As for `C=C(C)C1CCC2(C)CCC3(C)C(CCC4C5(C)CCC(O)C(C)(C)C5CCC43C)C12` (configuration not stated), the entry is “inactive”; as for `C[C@@H]1CN([C@@H](C)CO)C(=O)Cc2cc(NS(=O)(=O)c3cccs3)ccc2O[C@@H]1CN(C)Cc1ccc(-c2ccccc2)cc1`, “inactive”.
For `CC(=O)OCC(=O)NCCCOc1cccc(CN2CCCCC2)c1.Cl`, the cytotoxicity call is “inactive”.
Turning to `CSCC[C@H](NC(=O)[C@H](Cc1c[nH]c2ccccc12)NC(=O)CNC(=O)[C@@H](NC(=O)[C@H](Cc1ccc(OS(=O)(=O)O)cc1)NC(=O)[C@H](CC(=O)O)NC(=O)[C@H](CCC(N)=O)NC(=O)[C@@H]1CCC(=O)N1)[C@@H](C)O)C(=O)N[C@@H](CC(=O)O)C(=O)N[C@@H](Cc1ccccc1)C(N)=O`, the cytotoxicity call is “inactive”.
Consider `CCCn1c(=O)c(C#N)cn(C2CC2)c1=O`, for which the cytotoxicity call is “inactive”.
In the case of `Cc1noc(C)c1NC(=O)Nc1ccc2c(c1)C(=O)N([C@@H](C)CO)C[C@H](C)[C@@H](CN(C)S(=O)(=O)c1ccc(Cl)cc1)OCCCC[C@@H](C)O2`, the cytotoxicity call was “inactive”.
Consider `C[C@H](CO)N1C[C@H](C)[C@H](CN(C)C(=O)Nc2ccc(C(F)(F)F)cc2)Oc2ccc(NC(=O)Nc3ccc(F)cc3)cc2C1=O`, for which the cytotoxicity call was “active”.
Regarding `c1ccc(C2C3=C(CCCC3)SC3=C2CCCC3)cc1`, the cytotoxicity call was “inactive”.
In the case of `COc1ccc(S(=O)(=O)N2C[C@@H](O)COC[C@@H]3O[C@H](CC(=O)NCCCN4CCOCC4)CC[C@H]32)cc1`, the cytotoxicity call was “inactive”.
In the case of `C[C@H]1CCCCO[C@H](CN(C)C(=O)C2CCCCC2)[C@@H](C)CN([C@@H](C)CO)C(=O)c2cc(NS(=O)(=O)c3ccc(Cl)cc3)ccc2O1`, the cytotoxicity call is “active”.
Take `C[C@H](CO)N1C[C@H](C)[C@H](CN(C)Cc2ccc(Cl)c(Cl)c2)OCCCC[C@H](C)Oc2ccc(NS(=O)(=O)c3ccc(F)cc3)cc2C1=O`: the cytotoxicity call is “active”.
For the compound `Cc1ccc(S(=O)(=O)N(C)C[C@@H]2Oc3ccc(NC(=O)CCCN(C)C)cc3C(=O)N([C@@H](C)CO)C[C@@H]2C)cc1`, the cytotoxicity call was “inactive”.
